The record followed here is the supplement of paper PMC6555819.

What all share (assay): PBM binding z-score (relative to random genomic background probes); higher = stronger binding; sequences stand for … in GC…GCGATTGACAGCGTAGAATGAAGG
The subject of assay [1] is FXR:RXRa (NR concentration 270 nM, RXRa partner concentration 90 nM). In outline:
(§1)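 The probes on custom Agilent 4×180K protein-binding microarrays were double-stranded, with 34-nt variable regions bearing direct-repeat seeds, single-nucleotide variants, half-site ablations and random human genomic background sequences. Incubation lasted 1 h with ligand-free nuclear receptor dimers in PBS pH 7.4, 2% milk, 0.02% Triton X-100, 1 mM DTT, 0.2 mg/mL BSA and 0.4 mg/ml salmon testes DNA. Antibodies against each partner (one per run) detected bound dimers, and fluorescence scans were regression-normalized. Binding z-scores take the random background probes as reference.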

For assay [2], the system named is LXRa:RXRa (NR concentration 270 nM, RXRa partner concentration 90 nM). In a few lines:
as §1

In assay [3] the test system is LXRa homodimer (NR concentration 270 nM). In a few lines:
as §1

Assay [4] deals with LXRb:RXRa (NR concentration 270 nM, RXRa partner concentration 90 nM). In a few lines: as §1
Assay [5] concerns LXRb homodimer (NR concentration 270 nM). In outline:
as §1

The subject of assay [6] is PPARa:RXRa (NR concentration 270 nM, RXRa partner concentration 90 nM). In a few lines:
as §1

The test system of assay [7] is PPARg:RXRa (NR concentration 180 nM, RXRa partner concentration 90 nM). In outline:
as §1

Assay [8] relates to PPARg:RXRa 270nM:90nM, anti-RXR (NR concentration 270 nM, RXRa partner concentration 90 nM). In a few lines:
as §1

In assay [9] the test system is PPARg:RXRa 30nM:10nM, anti-RXR (NR concentration 30 nM, RXRa partner concentration 10 nM). In a few lines:
as §1

Assay [10] has as its system PPARg:RXRa 90nM:30nM, anti-RXR (NR concentration 90 nM, RXRa partner concentration 30 nM). In a few lines:
as §1

Assay [11] relates to PPARg:RXRa DBDmut IVT, anti-RXR (DBD mutation: RXRa K156A/R161A, NR concentration 270 nM, RXRa partner concentration 90 nM). In a few lines: as §1
For assay [12], the system named is PPARg:RXRa IVT, anti-PPARg (NR concentration 270 nM, RXRa partner concentration 90 nM). In outline: as §1
The test system of assay [13] is PPARg DBDmut:RXRa IVT, anti-PPARg (DBD mutation: PPARg1 K132A/R137A, NR concentration 270 nM, RXRa partner concentration 90 nM). In a few lines:
as §1

The test system of assay [14] is PPARg DBDmut IVT, anti-PPARg (DBD mutation: PPARg1 K132A/R137A, NR concentration 270 nM). In outline:
as §1

For assay [15], the system named is PPARg homodimer (NR concentration 180 nM). In a few lines:
as §1

For assay [16], the system named is PXR:RXRa (NR concentration 270 nM, RXRa partner concentration 90 nM). In a few lines: as §1
For assay [17], the system named is PXR homodimer (NR concentration 270 nM). In outline: as §1
Assay [18] has as its system RARa:RXR (NR concentration 270 nM, RXRa partner concentration 90 nM). In outline:
as §1

Assay [19] relates to RARa homodimer (NR concentration 270 nM). In outline:
as §1

Assay [20] relates to RARb:RXRa (NR concentration 270 nM, RXRa partner concentration 90 nM). In a few lines:
as §1

In the case of CCTAGAAGGCCAATCTGGGTCACTCAAGGCTTGA, the PBM binding z-score in [1] is 1.99; in [2] it was 3.1; in [3], -0.29; in [4], 2.04; in assay [5] it was -0.793; in assay [6], 3.72. Moreover, the PBM binding z-score in [7] is 2.93; in assay [8] it was 2.57; in assay [9], 0.176; in assay [10] it was 1.97; in [11], 3.74; in assay [12], 4.78. The PBM binding z-score in [13] was -0.238; in assay [14] it was -1.07; in [15], 1.21; in [16], 1.86; in assay [17], -0.344; in assay [18] it was 2.12. The PBM binding z-score was determined as 0.185 in assay [19] and 2.4 in [20].
As for GCGAGTGGGGCAAAGCAGGTTACCATAAGGTTGG, the PBM binding z-score was 0.592 in assay [1]; 0.51 in [2]; -0.115 in assay [3]; 0.552 in assay [4]; -0.338 in [5]; 1.36 in [6]. Moreover, the PBM binding z-score in assay [7] was 0.889; in assay [8], 1.12; in assay [9] it was -0.171; in [10], 0.35; in [11], 3.82; in [12], 2.88. Further, the PBM binding z-score in assay [13] is -0.867; in assay [14], -0.658; in [15], 0.436; in assay [16] it was 0.562; in assay [17], -0.254; in assay [18], 0.873. In addition, the PBM binding z-score in assay [19] was determined as 0.0402; in [20], 1.
TCTAGCAGGCCAGAGGGTCACTGAAGAGGTACGG: the PBM binding z-score in assay [1] is 0.95; in assay [2] it was 1.08; in assay [3], -0.818; in [4] it was 1.01; in [5], -1.1; in assay [6] it was 2.79. In addition, the PBM binding z-score in [7] was 1.69; in [8] it was 2.79; in assay [9] it was 1.92; in assay [10], 2.4; in assay [11], 1.24; in assay [12], 0.963. For the same sequence, the PBM binding z-score in [13] is -0.7; in [14], -1.2; in assay [15], 0.503; in assay [16] it was 1.53; in assay [17], -0.448; in [18], 2.29. The PBM binding z-score in assay [19] is -0.0509; in assay [20] it was 2.34.
Regarding CCTACTGGGCCAAGGTCATTAATCAGTCAAAGCA, the PBM binding z-score in assay [1] is 2.47; in [2] it was 2.57; in assay [3] it was 1.18; in assay [4], 2.82; in assay [5], -0.0551; in [6], 3.71. The PBM binding z-score came to 3.45 in [7]; 4.19 in [8]; 1.47 in assay [9]; 3.23 in [10]; 3.47 in assay [11]; 4.44 in assay [12]. In addition, the PBM binding z-score in [13] turned out to be 0.31; in [14] it was 0.133; in assay [15], 2.15; in assay [16], 3.16; in assay [17], 1.21; in assay [18], 3.39. Besides, the PBM binding z-score in assay [19] turned out to be 0.145; in [20] it was 3.29.
Regarding GCTATTCGTTGAAAGGGCAACCGAATGATTCTCG, the PBM binding z-score was 0.141 in assay [1]; 0.488 in [2]; 0.342 in assay [3]; 0.644 in assay [4]; -0.0285 in [5]; 1.61 in [6]. Moreover, the PBM binding z-score in assay [7] stood at 1.23; in assay [8] it was 2.56; in assay [9], 0.831; in assay [10], 2.16; in assay [11], 0.00432; in [12] it was 0.413. For the same sequence, the PBM binding z-score in [13] is 0.733; in assay [14], 0.234; in assay [15], 0.801; in [16], 0.591; in assay [17], -0.255; in assay [18], 0.689. Further, the PBM binding z-score worked out at 0.463 in [19] and 1.8 in [20].
In the case of CCGACTGGGGCATAAGGTTACCAGAAGCCAGCCC, the PBM binding z-score is 0.432 in assay [1]; 1.72 in assay [2]; -0.288 in assay [3]; 0.864 in [4]; -1.26 in [5]; 2 in assay [6]. For the same sequence, the PBM binding z-score was 2.27 in [7]; 3.48 in [8]; 1.75 in [9]; 2.93 in [10]; 3.11 in assay [11]; 3.13 in [12]. Also, the PBM binding z-score was -1.29 in [13]; -1.2 in [14]; 0.743 in [15]; 0.265 in [16]; -0.64 in [17]; 1.84 in assay [18]. Also, the PBM binding z-score in [19] was -0.798; in [20], 1.78.
Regarding CCTCGGAGGACAGAAGGTCAGAGCGGTCCGCTTT, the PBM binding z-score in assay [1] was 1.42; in [2], 1.8; in assay [3], 0.0694; in [4], 0.843; in [5], -0.863; in assay [6], 1.78. Further, the PBM binding z-score was -0.185 in assay [7]; 0.642 in [8]; -0.618 in [9]; 0.0661 in [10]; 0.0292 in [11]; -0.0958 in assay [12]. Besides, the PBM binding z-score was -1.49 in assay [13]; -1.9 in assay [14]; 1.2 in assay [15]; 1.91 in assay [16]; -0.289 in assay [17]; 1.91 in assay [18]. Further, the figures for the PBM binding z-score in [19] and in assay [20] were 0.122 and 3.18, respectively.
